The text below walks through data of PubChem BioAssay (Tox21).

A short description of test [1]: qHTS assay for small molecules that induce genotoxicity in human embryonic kidney cells expressing luciferase-tagged ATAD5 (AID 651632). Further: nearly all actives have a fitted effect of over 15% in size. Further: potency means the concentration at half of the fitted maximal effect. In a few lines: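 DMSO vehicle served as the control. HEK293T reporter cells, 16 hr at 37C, then 30 min Amplite at room temperature; ATAD5 induction is measured as luciferase activity.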
(In general: qHTS replaces the single test concentration by a dilution series.)

The nature of test [2]: qHTS assay for small molecule agonists of the p53 signaling pathway - cell viability (AID 651633; calls by dose curve; further: nearly all actives have a fitted effect of over 30% in size; further: potency means the concentration at half of the fitted maximal effect). In a few lines:
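p53RE-bla cells were treated with compound for 16 hours at 37 C. Cytotoxicity was then measured as CellTiter-Glo luminescence after 30 min at room temperature.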

Test [3] is described as follows: qHTS assay for small molecules that induce genotoxicity in human embryonic kidney cells expressing luciferase-tagged ATAD5 - cell viability (AID 651634; calls by dose curve; further: nearly all actives have a fitted effect of over 25% in size; further: potency means the concentration at half of the fitted maximal effect). The method in brief:
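Here HEK293T cells with the ATAD5 luciferase reporter are incubated with test compounds for 15.5 hr, and cytotoxicity is then gauged by measuring protease activity in live cells using fluorescence.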

The nature of test [4]: qHTS assay for small molecule disruptors of the mitochondrial membrane potential - cell viability (AID 720634; calls by dose curve;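 further: human HepG2 liver cancer cells; series mostly up to about 83 µM; nearly all actives have a fitted effect of over 20% in size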). The method in brief:
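Viability of HepG2 cells is scored from ATP content by luminescence; cells are exposed to compound for 1 hr at 37 C and 5% CO2, then dosed with m-MPI dye before the CellTiter-Glo reagent.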

A short description of test [5]: qHTS assay to test for compound auto fluorescence at 460 nm (blue) in HEK293 cells (AID 720678). The method in brief:
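Cells were seeded and left to adhere for 4-5 hr at 37C. Compounds were then pin-transferred. After an overnight incubation at 37C under 5% CO2, intrinsic fluorescence at 405/460 nm was measured and referenced to triamterene.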

The nature of test [6]: qHTS assay to test for compound auto fluorescence at 590 nm (red) in HEK293 cells (AID 720679). In a few lines:
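Each well held 2,000 HEK293 cells in medium containing 10% dialyzed FBS. Following 4-5 hr attachment at 37C, 23 nL test compound or DMSO was added; plates sat overnight, and red fluorescence (540/590nm) was recorded.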

Test [7] is described as follows: qHTS assay to test for compound auto fluorescence at 535 nm (green) in HEK293 cells (AID 720680).
Test [8] is described as follows: qHTS assay to test for compound auto fluorescence at 460 nm (blue) in HEK293 cell free culture (AID 720681). The method in brief:
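Compounds were added to cell-free DMEM with 10% FBS and fluorescence read directly. The blue channel used 405 nm excitation and 460 nm emission, with triamterene as the reference fluorophore.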

Test [9] can be described thus: qHTS assay to test for compound auto fluorescence at 535 nm (green) in HEK293 cell free culture (AID 720682). In a few lines: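 DMEM + 10% FBS, cell-free; cpd or DMSO pinned in; Ex485/Em535 read; output as fluorescein-equivalent signal.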
Test [10] can be described thus: qHTS assay to test for compound auto fluorescence at 590 nm (red) in HEK293 cell free culture (AID 720683). In a few lines: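 Cell-free wells of DMEM with 10% FBS received compound, and intrinsic fluorescence was read at excitation/emission 540/590 nm. Values expressed as equivalence to Rose Bengal sodium.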
Test [11] in a line: qHTS assay to test for compound auto fluorescence at 590 nm (red) in HepG2 cell free culture (AID 720684). The method in brief: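 Rose Bengal sodium served as the reference for red signal. Test compounds were dispensed into serum-containing MEM (10% FBS) without cells, and plates were read at 540/590 nm.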
Test [12] can be described thus: qHTS assay to test for compound auto fluorescence at 460 nm (blue) in HepG2 cell free culture (AID 720685). The method in brief:
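Cell-free plates of MEM plus 10% FBS received 23 nL compound or DMSO vehicle; blue-channel (405/460 nm) intensity scored against triamterene as reference fluorophore.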

The nature of test [13]: qHTS assay to test for compound auto fluorescence at 535 nm (green) in HepG2 cell free culture (AID 720686).
The nature of test [14]: qHTS assay to test for compound auto fluorescence at 460 nm (blue) in HepG2 cells (AID 720687). The method in brief:
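HepG2 cells in MEM with 10% FBS, attached overnight at 37 C, were exposed to compound or DMSO for 1 hr at 37 C, 5% CO2. Blue fluorescence was read at 405/460 nm, with triamterene as reference fluorophore.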

Test [15] is described as follows: qHTS assay to test for compound auto fluorescence at 535 nm (green) in HepG2 cells (AID 720675).
Test [16] in a line: qHTS assay for small molecule disruptors of the mitochondrial membrane potential (AID 720635). Further: potency means the concentration at half of the fitted maximal effect. In a few lines: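 HepG2 cells exposed to compound 1 hr at 37C, then Mito-MPS dye 30 min. Ratio read of aggregate (540/590 nm) versus monomer (490/535 nm) fluorescence.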
Test [17] in a line: qHTS assay to test for compound auto fluorescence at 590 nm (red) in HepG2 cells (AID 720674). The method in brief: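 Seeding: 2,000 HepG2 cells/well, MEM/10% FBS, overnight 37 C. Dosing: compound vs DMSO. Incubation: 1 hr, 37 C, 5% CO2. Read: fluorescence 540 ex/590 em, Rose Bengal sodium as red reference.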
The target of test [18] is Glucocorticoid receptor (Homo sapiens) (UniProt P04150). Nature of the test: qHTS assay to identify small molecule agonists of the glucocorticoid receptor (GR) signaling pathway (AID 720691; active means well fitted activation curve with a large enough effect in the signal ratio in the repeat runs, not every such curve was filed as active; the % refers to the signal ratio). The method in brief:
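Compounds in DMSO, alongside positive controls, were added to GR-bla HeLa reporter cells and incubated 18 h at 37 C; GRE-driven beta-lactamase was detected by fluorescence after 2 h with FRET substrate at room temperature.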

SMILES strings stand for the structures. Unmarked numbers belong to inactive results. Results filed as inconclusive are left out. Activity calls are given as the source filed them. Unless noted, the call rests on the fitted dose curve; in most records, active means well fitted curve in the direction sought with a large enough effect in the repeat runs; inconclusive means weak or mixed curves; inactive means no such curve, though single readings can be large; an effect the other way counts as inactive or inconclusive.
On the % scale 0 is the no-effect control and ±100 the full control effect.

Sequence of Glucocorticoid receptor (Homo sapiens) (P04150 whole entry, looked up): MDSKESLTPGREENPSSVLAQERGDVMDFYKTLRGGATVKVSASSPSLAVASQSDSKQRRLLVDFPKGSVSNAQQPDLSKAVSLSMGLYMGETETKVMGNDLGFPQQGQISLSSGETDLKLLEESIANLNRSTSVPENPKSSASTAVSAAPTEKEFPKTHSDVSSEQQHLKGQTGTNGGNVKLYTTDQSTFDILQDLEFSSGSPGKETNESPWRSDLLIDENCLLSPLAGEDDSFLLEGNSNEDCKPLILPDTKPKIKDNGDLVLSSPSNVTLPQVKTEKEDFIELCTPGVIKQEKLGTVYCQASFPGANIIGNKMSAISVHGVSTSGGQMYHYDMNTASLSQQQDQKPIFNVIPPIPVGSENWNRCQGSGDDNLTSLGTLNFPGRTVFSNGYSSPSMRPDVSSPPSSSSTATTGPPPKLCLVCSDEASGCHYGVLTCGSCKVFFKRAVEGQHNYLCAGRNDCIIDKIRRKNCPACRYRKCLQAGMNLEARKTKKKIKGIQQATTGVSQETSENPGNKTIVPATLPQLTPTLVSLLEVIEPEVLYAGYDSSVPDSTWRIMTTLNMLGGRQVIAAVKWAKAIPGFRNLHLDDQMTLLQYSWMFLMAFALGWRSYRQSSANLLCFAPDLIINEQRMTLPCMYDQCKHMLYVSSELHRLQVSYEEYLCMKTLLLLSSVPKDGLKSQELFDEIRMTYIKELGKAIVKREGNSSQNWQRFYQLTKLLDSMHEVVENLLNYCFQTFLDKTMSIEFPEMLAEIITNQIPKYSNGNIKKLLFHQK

Regarding `O=C(OCC(O)CO)c1ccccc1Nc1ccnc2cc(Cl)ccc12` (centres undefined), the Potency entry in test [1], in [2], in test [3] and in [4] was “inactive” in each case. Besides, the fluorescence, % of triamterene in test [5] is 0.52% [at 18.6 µM]. Further, the fluorescence, % of fluorescent control in test [6] is -0.0042% [at 18.6 µM]; in test [8], 0.416% [at 18.6 µM]; in test [10], 0.0763% [at 18.6 µM]; in test [12] it was 0.0675% [at 18.6 µM]; in [14], 0.322% [at 18.6 µM]. The fluorescence, % of fluorescein in test [7] is -0.106% [at 18.6 µM]. In addition, in test [9], the activity change was 0.0295% [at 18.6 µM]. In test [11], the fluorescence, % of Rose Bengal is 0.268% [at 18.6 µM]. In addition, in test [13], the fluorescence, % of fluorescein control was -0.0285% [at 18.6 µM].

As for `N#CCc1ccc(Cl)cc1Cl`, the Potency result in test [1], in test [2], in test [3], in test [4], in test [5] and in test [8] was “inactive” each time. Also, the Potency entry in [12] and in [14] was “inactive” throughout. The compound was called inactive in [15], in test [6], in [7], in [9], in [10] and in test [11]. Besides, the result in test [13] was inactive.

Consider `CCC(C)(C)OC`, for which the Potency result in test [1], in [2], in [4], in test [16], in [5] and in [8] was “inactive” throughout. Further, the Potency entry in [12], in test [14] and in test [18] was “inactive” in each case. Further, the compound was called inactive in test [17], in test [6], in test [7], in [9], in test [10] and in test [11]. Moreover, the compound was classed as inactive in [13].

For the compound `O=C(O)c1cccc(-c2noc(-c3ccccc3F)n2)c1`, the Potency in [1] was 0.0237 µM (active); in test [2], 29.8 µM (active). For the same compound, the Potency result in [3], in [16], in test [5], in test [8], in test [12] and in test [14] was “inactive” throughout. In addition, the Potency entry in test [18] is “inactive”. In addition, the outcome in test [17], in test [6], in test [7], in [9], in [10] and in test [11] was inactive.

With `C[C@@H]1CC(=O)NN=C1c1ccc(NN=C(C#N)C#N)cc1`, the Potency entry in [1], in test [5], in [8], in test [12] and in test [14] was “inactive” in each case. Moreover, the Potency is 6.68 µM (active) in test [2], 23.7 µM (active) in test [3] and 23.7 µM (active) in [16]. Also, the result in test [17], in [6], in test [7], in [9], in test [10] and in [11] was inactive. Moreover, the outcome in test [13] was inactive.

`CC(C)(c1ccccc1)c1ccccc1`: the Potency result in [1], in test [2], in test [3], in test [4], in test [5] and in test [8] was “inactive” throughout. For the same compound, the Potency result in test [12] and in test [14] was “inactive” each time. In addition, the result in test [17], in test [15], in [7], in test [9], in test [10] and in test [11] was inactive.

For `CN1CCCC(n2nc(Cc3ccc(Cl)cc3)c3ccccc3c2=O)CC1` (centres undefined), the Potency entry in test [1], in test [2], in test [3], in test [4], in [5] and in test [8] was “inactive” each time. The Potency result in [12], in [14] and in test [18] was “inactive” throughout. In addition, the call in [15], in test [6], in test [7], in test [9], in test [10] and in test [11] was inactive. Also, in test [13], the compound was classed as inactive.

Regarding `CC1=C(CC=O)C(C)(C)CCC1`, the Potency entry in [1], in test [2], in test [4], in test [5], in [8] and in [12] was “inactive” in each case. The Potency result in test [14] was “inactive”. The result in test [17], in test [15], in test [7], in test [9], in [10] and in test [11] was inactive. Also, in [13], the compound was classed as inactive.
